Rows were chosen to be rich in hits. Some 11% of all compounds tested hit in one or more screens of this group.
ALDH1A1 block – ALDH1A1 (human) enzyme inhibition; AID 1030; P00352; Potency, µM (doses to about 75.3 µM), without a hit: at the highest dose activity, negative = inhibition, actives largely listed as inhibitors; Purified ALDH1A1, NADH fluorescence, propionaldehyde substrate; hit rate 7.3% among 220,000;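 note: potency is the fitted concentration of half-maximal effect; plate controls were no enzyme wells and a reference inhibitor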
Target sequence (P00352 whole entry, looked up): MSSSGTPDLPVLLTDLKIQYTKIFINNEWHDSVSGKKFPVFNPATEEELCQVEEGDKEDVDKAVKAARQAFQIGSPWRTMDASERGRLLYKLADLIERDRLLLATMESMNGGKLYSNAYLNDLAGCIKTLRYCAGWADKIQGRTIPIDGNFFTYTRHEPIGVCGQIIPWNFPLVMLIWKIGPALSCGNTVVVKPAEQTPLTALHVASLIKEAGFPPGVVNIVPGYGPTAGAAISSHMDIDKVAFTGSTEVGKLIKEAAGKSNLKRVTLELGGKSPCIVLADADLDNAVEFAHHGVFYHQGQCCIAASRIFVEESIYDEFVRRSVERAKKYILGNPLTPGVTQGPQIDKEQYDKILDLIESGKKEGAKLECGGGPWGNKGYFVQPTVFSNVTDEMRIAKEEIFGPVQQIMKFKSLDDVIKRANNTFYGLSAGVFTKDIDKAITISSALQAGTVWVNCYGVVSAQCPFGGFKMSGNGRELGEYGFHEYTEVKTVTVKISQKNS
HPGD inh – HPGD (human) dehydrogenase inhibition | P15428 | purified HPGD, NADH fluorescence kinetic, PGE2 substrate | Potency, µM, without a hit: at the highest dose activity change, negative = inhibition, actives largely listed as inhibitors | hit rate 4.3% among 150,000 | AID 894; note: potency is the fitted concentration of half-maximal effect
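NADH formation kinetics: reaction with 30 uM PGE2 and 1 mM NAD+ (final), 20 nM enzyme, Tris-HCl pH 8 with Tween 20, after 15 min compound preincubation at room temperature. Fluorescence change, last versus first of five reads.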
PNC inhibitor – inhibitors of perinucleolar compartment assembly; hit rate 3.1% among 140,000; activity change (PNC), negative = inhibition, % at 10 µM; PC3M PTB-GFP, PNC prevalence imaging, 16 h; active compounds read low;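 active = readout at or below -70, meaning at least 70% loss of cells showing the perinucleolar compartment, a nuclear body marking cancer cells; inconclusive = readout between -30 and a set limit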;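 note: plate controls were DMSO wells for no effect and camptothecin positive control wells for full effect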
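Read-out is percentage of cells bearing a perinucleolar compartment, from automated 20x imaging of fixed, Hoechst-stained PC3M PTB-GFP cells. Cells were seeded 4 h, then exposed 16 h to compound (23 nl of library stock) in duplicate plates.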
* = called active by the depositor; [ ] = another dose, or the depositor's remark. Unless noted, calls come from the whole dose curve; as a rule, active = well fitted inhibition curve with a large enough effect (not every such curve was filed as active); inconclusive = small, poorly fitted or top-dose-only effect, or another doubt; inactive = no such curve, though single readings can be large or run the other way. Unless noted, % is set by controls: 0 for no effect and ±100 for the full control effect.

Screening O=C(O)c1ccncc1 returned ALDH1A1 block -3.9%.
For CCOC(=O)c1c(C)[nH]c(C(=O)N/N=C/c2ccc(Br)cc2)c1C the results were ALDH1A1 block -5.2%, HPGD inh -15.5% and PNC inhibitor -112.6*.
For CC(=O)Nc1ccc(C(=O)N(C)C(C(=O)Nc2ccccc2)c2ccccn2)cc1 (stereo not drawn) the results were ALDH1A1 block -3.5%, HPGD inh -3.0% and PNC inhibitor -15.9.
For Cc1[nH]c2ccccc2c1/C=C/c1nc2ccccc2c(=O)n1CCO the results were ALDH1A1 block -5.2%.
`Brc1ccc(C2=N[C@@H](Cc3ccccc3)CO2)cc1` gave ALDH1A1 block -12.1% and HPGD inh -7.2%.
`COc1ccc2cc(CN(CCc3ccccc3)Cc3nnnn3Cc3ccco3)c(=O)[nH]c2c1` gave ALDH1A1 block 0.0794µM*, HPGD inh -12.0% and PNC inhibitor -20.7.
Screening O=C(CN1C(=O)C2C3C=CC(C4CC34)C2C1=O)Nc1cnc2ccccc2c1 (stereo not drawn) returned ALDH1A1 block -0.7%.
For O=C1OC(CO)C(O)C(O)C1O (stereo not drawn) the results were ALDH1A1 block -3.5% and HPGD inh -4.7%.
For CN(C)c1ncnc2ccc(-c3ccoc3)cc12 the results were ALDH1A1 block 28.2µM*.
For O=C(COC(=O)CCSc1ccccc1)NCc1ccccc1 the results were ALDH1A1 block 4.3%.
COCC(=O)N1CCC[C@@]2(CCN(c3ncccn3)C2)C1 was read as ALDH1A1 block -7.2% and HPGD inh -15.9%.
`Cc1ccc(C2(C)NC(=O)N(CC(=O)Nc3cc(S(=O)(=O)N4CCOCC4)ccc3C)C2=O)cc1` (stereo not drawn) gave ALDH1A1 block 2.0%, HPGD inh -6.2% and PNC inhibitor -114.7*.
Screening C/C(N)=C(/C#N)C(=O)CSc1cc(C)c2cc(C)cc(C)c2n1 returned ALDH1A1 block 8.9%.
For COCCCNC(=S)NC(=O)c1ccc(C)cc1 the results were ALDH1A1 block inconclusive, HPGD inh -4.8% and PNC inhibitor -21.0.
Screening Cc1cc(C)c(NC(=O)C2CSCCS2)c(C)c1 (stereo not drawn) returned ALDH1A1 block -3.6%, HPGD inh 22.4µM* and PNC inhibitor -13.7.
For CNC(=O)N(C1=NCCCCC1)c1ccc(Br)cc1 the results were ALDH1A1 block -1.8%, HPGD inh -16.4% and PNC inhibitor inconclusive.
CO/N=C(/C)CCC(=O)OC[C@@H]1O[C@H](C#Cc2ccccc2)C=C[C@@H]1Oc1ccc(C)cc1 was read as ALDH1A1 block 1.2%[13.5 µM].
For CC(=O)c1cccc(NC(=O)N2CCCC2C(=O)Nc2ccc3c(c2)OCO3)c1 (stereo not drawn) the results were ALDH1A1 block -3.6%.
O=c1cc(-c2ccccc2)[nH]c2ccc(Cl)cc12 was read as ALDH1A1 block inconclusive and HPGD inh -8.4%.
`CC(NC(=O)COc1cccc(Br)c1)C(=O)O` (stereo not drawn) gave ALDH1A1 block -9.5% and PNC inhibitor 25.5.
Screening CN(C(=O)c1ccc2c(=O)n3c(nc2c1)CCCCC3)c1ccccc1 returned ALDH1A1 block 5.9%, HPGD inh -15.4% and PNC inhibitor -100.0*.
Cc1nc(C)c(-c2nnc(-c3ccc(C(C)(C)C)cc3)o2)cc1C(=O)NN was read as ALDH1A1 block inconclusive, HPGD inh -14.7% and PNC inhibitor inconclusive.
Screening COc1cccc(C2=CC(c3cc(OC)ccc3OC)n3nnnc3N2)c1 (stereo not drawn) returned ALDH1A1 block 25.1µM*, HPGD inh -13.4% and PNC inhibitor 27.7.
`O=C(NCCN1CCCCCC1)C1CCC(CNS(=O)(=O)c2cccc3cccnc23)CC1` (stereo not drawn) gave ALDH1A1 block 12.6µM*, HPGD inh -14.8% and PNC inhibitor 9.5.
Screening Cc1ccccc1OCc1csc(N)n1 returned ALDH1A1 block 11.6%.
For CCOC(=O)C1=C(C)NC(=S)N(C(C)=O)C1c1ccc(Cl)cc1 (stereo not drawn) the results were ALDH1A1 block 8.91µM*, HPGD inh -8.7% and PNC inhibitor 48.3.
COC(=O)C1C(c2ccc(OC)c(OC)c2)NC(c2ccc(OC)c(OC)c2)C(C(=O)OC)S1(=O)=O (stereo not drawn) was read as ALDH1A1 block -1.7%, HPGD inh -7.3% and PNC inhibitor -23.1.
For CC1=C(C(N)=O)C(c2cccs2)n2nc(-c3cccc(C)c3)nc2N1 (stereo not drawn) the results were ALDH1A1 block 3.1%, HPGD inh -0.3% and PNC inhibitor inconclusive.
Screening COc1ccc(C2NC(=O)c3sc(=S)n(-c4ccccc4)c3N2)cc1 (stereo not drawn) returned ALDH1A1 block -6.3%, HPGD inh -18.9% and PNC inhibitor inconclusive.
CSc1cccc(NC(=O)N2CCCC(CNS(=O)(=O)Cc3ccccc3)C2)c1 (stereo not drawn) was read as ALDH1A1 block 0.8%.
COc1ccccc1CNC(=O)CSc1ccc(Br)cc1 was read as ALDH1A1 block -19.3%, HPGD inh 28.2µM* and PNC inhibitor -21.9.
Screening CC(C)(C)NC(=O)CSc1nc2ccc(NC(=O)CSc3nnnn3Cc3ccccc3)cc2s1 returned ALDH1A1 block 3.98µM*, HPGD inh 8.91µM* and PNC inhibitor inconclusive.
For COc1ccccc1NC(=O)CC1S/C(=N/N=C2\CCCc3ccccc32)NC1=O (stereo not drawn) the results were ALDH1A1 block 5.4%.
Screening COCc1cc(C)nc2sc(C(=O)N3CCCCC3)c(N)c12 returned ALDH1A1 block 17.8µM*, HPGD inh 0.251µM* and PNC inhibitor inconclusive.
CC(=O)/C=C/c1ccccc1O was read as ALDH1A1 block 4.5%.
`O=C(O)C1C2CCC(O2)C1C(=O)Nc1cccc(F)c1` (stereo not drawn) gave ALDH1A1 block -0.1%, HPGD inh -6.7% and PNC inhibitor inconclusive.
Cc1ccc(S(=O)(=O)Nc2ccc(Cl)cc2)cc1NC(=O)c1cc2c(s1)CCCC2 was read as ALDH1A1 block -6.9%, HPGD inh -13.8% and PNC inhibitor 54.8.
`O=C(O)/C=C/C(=O)NCCNc1ncc(C(F)(F)F)cc1Cl` gave ALDH1A1 block 28.2µM*.
